Out of some 16,000 compounds screened, about 5,700 (36%) were called active. Another 24% or so got no clear call; they are omitted. Some of the results follow. Values without a mark were called inactive. Calls come from the whole dose curve; as a rule, active = well fitted curve in the direction sought with a large enough effect; inconclusive = small, poorly fitted or top-dose-only effect, or effect the other way; inactive = no such curve, though single readings can be large or run the other way.
Each molecule was assayed against Cytochrome P450 1A2 (Homo sapiens) (UniProt P05177) (assay: Cytochrome panel assay with activity outcomes). Settings: recombinant CYP, pro-luciferin dealkylation, luminescence, p450-cyp1a2; series mostly up to 57.1 µM; activity, negative = inhibition: at the top concentration.
Chain of Cytochrome P450 1A2 (Homo sapiens) (P05177 whole entry, looked up): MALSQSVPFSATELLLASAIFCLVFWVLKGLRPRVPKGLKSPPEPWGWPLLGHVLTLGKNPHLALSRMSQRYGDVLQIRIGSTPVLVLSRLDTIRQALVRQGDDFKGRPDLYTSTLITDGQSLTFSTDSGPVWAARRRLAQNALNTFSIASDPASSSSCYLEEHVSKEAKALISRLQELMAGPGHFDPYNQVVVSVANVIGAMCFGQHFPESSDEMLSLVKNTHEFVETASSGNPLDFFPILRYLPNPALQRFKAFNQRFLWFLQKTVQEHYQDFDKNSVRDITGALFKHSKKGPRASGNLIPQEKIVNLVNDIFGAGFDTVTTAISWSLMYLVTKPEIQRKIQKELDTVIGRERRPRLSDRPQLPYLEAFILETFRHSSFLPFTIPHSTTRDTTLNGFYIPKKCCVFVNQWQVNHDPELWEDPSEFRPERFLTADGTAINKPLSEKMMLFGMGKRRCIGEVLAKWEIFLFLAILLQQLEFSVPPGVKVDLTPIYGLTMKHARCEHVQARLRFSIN
For `O=C(c1cnc(-c2ccccc2)s1)c1ccc(Cl)cc1Cl`, the AC50 was 1120 nM (active). `O=c1c(-c2ccc(F)c(F)c2)nc2cncnc2n1Cc1ccccc1Cl` was tested, and the AC50 was 5010 nM (active). With `COc1ccc(-c2nc(NC(=O)c3ccccc3)sc2-c2ccc([N+](=O)[O-])cc2)cc1` the “activity, negative = inhibition” value was -4.3%. With `O=c1c(-c2ccccc2)nc2cncnc2n1Cc1ccccc1Cl` the AC50 was 2000 nM (active). In the case of `FC(F)(F)c1ccccc1-c1nccc(N2CCNCC2)n1`, the AC50 is reported as 10000 nM (active). `O=c1c(-c2cccc(Cl)c2)nc2cncnc2n1Cc1ccccc1` was tested, and the AC50 was 1000 nM (active). `O=C(O)c1ccccc1C(=O)NCc1ccc(F)cc1` was tested, and the AC50 was 5010 nM (active). In the case of `Cc1ccc(NC(=O)CCC(=O)NNC(=O)c2ccco2)cc1C`, the “activity, negative = inhibition” value is reported as -17.2%. `CCCc1nnc(NC(=O)CCC(=O)NCc2ccccc2OC)s1` was tested, and the “activity, negative = inhibition” value was -21.1%. For `CCCCCc1nc2c(C#N)c(-c3ccc(Cl)cc3)ccn2n1`, the AC50 was 8910 nM (active). Work on `O[C@@H]1[C@@H](OCc2ccccc2)OC[C@H](O)[C@@H]1O` yielded an activity, negative = inhibition of -15.1% [at 11.4 µM]. With `CCNC(=S)N1CC(C)OC(C)C1` (configuration not stated) the “activity, negative = inhibition” value was -21.6%. For `Cc1c(NC(=O)C2CCN(S(=O)(=O)c3ccc(Cl)cc3)CC2)c(=O)n(-c2ccccc2)n1C`, the “activity, negative = inhibition” value was 15.2%. In the case of `CCOc1ccc(NC(=O)N2CCC(c3ccc(C)cc3)C2)cc1` (configuration not stated), the “activity, negative = inhibition” value is reported as -21.5%. In the case of `COCC(=O)N1CCC2(CC1)CN(C(c1ccccc1)c1ccccc1)C2`, the “activity, negative = inhibition” value is reported as -6.23%. In the case of `N#Cc1cccc(NC(=O)N2CCC3(CC2)CCN(C(=O)c2ccco2)CC3)c1`, the “activity, negative = inhibition” value is reported as -19.1%. For `CCc1cc2c(NCCO)ncnc2s1`, the AC50 was 6310 nM (active). `CCC(=O)Nc1cccc(-c2nnc(-c3cccc(NC(=O)CC)c3)o2)c1` was tested, and the “activity, negative = inhibition” value was -3.41%. For `N=C1[C@@H](O)[C@]2(I)c3ccccc3N3C(=N)[C@H](O)[C@@H]4c5ccccc5N1[C@@H]4[C@@H]32`, the AC50 was 2510 nM (active). With `C[C@@H]1/C=C\CC(=O)OC[C@H]2O[C@@H](C=C[C@@H]2O)[C@H](C)/C=C\CC(=O)OC[C@H]2O[C@H]1C=C[C@@H]2O` the activity, negative = inhibition was 7.11% [at 11.4 µM]. For `CCc1ccc(N2CC(C)Cn3c2nc2c3c(=O)n(CCN3CCOCC3)c(=O)n2C)cc1` (configuration not stated), the “activity, negative = inhibition” value was -20.6%. For `CN(C)CC(O)COc1cccc(OCC(O)CN(C)C)c1` (configuration not stated), the “activity, negative = inhibition” value was -1.71%. With `COc1ccc(Oc2ncc3nc(CCc4ccccc4)c(=O)n(C4CC4)c3n2)cc1` the AC50 was 12600 nM (active). In the case of `CCOC(=O)c1c(C)c(C)n2c1NC(=O)C2`, the AC50 is reported as 2000 nM (active). In the case of `CCOC(=O)CCN1C(=O)[C@H]2[C@H]3[C@H](O)[C@H](O)C/C(=N/OC[C@@H](O)COCc4ccco4)[C@H]3CC[C@@H]2C1=O`, the activity, negative = inhibition is reported as -1.05% [at 11.4 µM]. In the case of `COC(Cn1c(C)c(C(C)=O)c(C(C)=O)c1C)OC`, the “activity, negative = inhibition” value is reported as -7.78%. With `CNC(=O)c1cc2c(cn1)[nH]c1ccccc12` the AC50 was 50.1 nM (active). In the case of `Cn1c(=O)cc(SCC(=O)NCCCN2CCOCC2)c2ccc(Cl)cc21`, the “activity, negative = inhibition” value is reported as -14.7%. `CN(C)Cc1ccccc1-c1cc(Nc2ccccc2)ncn1` was tested, and the AC50 was 15800 nM (active). In the case of `NCCCS(=O)(=O)O`, the “activity, negative = inhibition” value is reported as -4.72%. `Cc1cn(CC[C@H](N)C(=O)O)c(=O)[nH]c1=O` was tested, and the “activity, negative = inhibition” value was -9.38% [at 11.4 µM]. With `CCOC(=O)N1CCN(C(=O)c2ccc(Cl)c(S(=O)(=O)N3CCOCC3)c2)CC1` the AC50 was 6310 nM (active). With `CC(C)NC(=O)c1ccc(-c2cccc(C(F)(F)F)c2)o1` the AC50 was 398 nM (active). For `N[C@@H](Cc1cc(CP(=O)(O)O)cc(-c2ccccc2Cl)c1)C(=O)O`, the “activity, negative = inhibition” value was 1.78%. With `FC(F)(F)c1cccc(NC(=S)Nc2cccc(Cl)c2)c1` the AC50 was 5010 nM (active). Work on `Nc1nc(-c2cc(-c3cccc4ccccc34)nc(N)n2)cc(-c2cccc3ccccc23)n1` yielded an activity, negative = inhibition of -4.4% [at 2.29 µM]. `O=S(=O)(O)c1cc(O)c2c(N=Cc3ccccc3O)cc(S(=O)(=O)O)cc2c1` showed an activity, negative = inhibition of -23.7% [at 2.29 µM]. `CCN(CC)Cc1nc2c(c(=O)[nH]1)C1(CCCC1)Cc1ccccc1-2` was tested, and the AC50 was 5010 nM (active). For `O=C(Nc1ccc(OC(=O)c2cccnc2)cc1)c1cccnc1`, the “activity, negative = inhibition” value was -22.8%. In the case of `COc1ccc(S(N)(=O)=O)cc1C(=O)NCCCN1CCN(c2cccc(Cl)c2)CC1`, the “activity, negative = inhibition” value is reported as -15%. With `CCN=C(Nc1cccc(F)c1)SC1CC(=O)N(c2ccc(OC)cc2)C1=O` (configuration not stated) the AC50 was 6310 nM (active). For `CCOc1ccccc1OCCOc1ccc(F)cc1`, the AC50 was 2820 nM (active). With `Cc1nc2cnc(N(C)C)nc2n(-c2ccccc2)c1=O` the AC50 was 2000 nM (active). For `CS(=O)(=O)Nc1c(O)ccc2c1CCC[C@H]2C1=NCCN1`, the “activity, negative = inhibition” value was -8.28%. With `COc1ccccc1-c1cc(NCc2cccc(C)c2)ncn1` the AC50 was 1580 nM (active). `N#Cc1cccc(-c2nc(Nc3ccccc3)c3ccccc3n2)c1` was tested, and the AC50 was 1260 nM (active). `Cc1cccc2c1Oc1ccccc1[C@@H]2NC(=O)c1ccc([N+](=O)[O-])cc1` was tested, and the AC50 was 1000 nM (active). In the case of `CCOC(=O)CSc1nc2c(cnn2-c2ccc(C)cc2)c(=O)[nH]1`, the AC50 is reported as 562 nM (active). With `COc1ccc(-n2c(=O)c(C)nc3cnc(N(C)C)nc32)cc1` the AC50 was 6310 nM (active). With `Nc1ccccc1SCc1csc(-c2ccc(Cl)cc2)n1` the AC50 was 631 nM (active). In the case of `COc1ccc(-n2c(=O)cnc3cnc(N(C)C)nc32)cc1`, the AC50 is reported as 5010 nM (active). In the case of `Cc1oncc1C(=O)Nc1ccc(C(F)(F)F)cc1`, the AC50 is reported as 63.1 nM (active). For `COc1ccccc1NC(=O)c1nn(-c2cccc(C(F)(F)F)c2)ccc1=O`, the AC50 was 5010 nM (active). For `CCC(C)[C@H](NC(=O)Nc1ccc(Oc2ccccc2)cc1)C(=O)O` (some centres not stated), the “activity, negative = inhibition” value was -5.08%. `CCOC(=O)N1CCN(C(=O)CN(C)S(=O)(=O)c2ccc3c(c2)C(C)(C)C(=O)N3C)CC1` was tested, and the “activity, negative = inhibition” value was -10.3%. For `COc1ccc(C2/C(=C(/O)c3ccc4c(c3)CC(C)O4)C(=O)C(=O)N2CCN2CCOCC2)cc1` (configuration not stated), the “activity, negative = inhibition” value was -15.1%. For `CC(=O)OCC1=C(C(=O)O)N2C(=O)[C@@H](NC(=O)Cc3cccs3)[C@@H]2SC1`, the AC50 was “inactive”. In the case of `CN1CCN(c2nc(-c3ccccc3C(F)(F)F)nc3ccccc23)CC1`, the AC50 is reported as 10000 nM (active). In the case of `CCc1cc2c(NCc3ccco3)ncnc2s1`, the AC50 is reported as 2510 nM (active). In the case of `CN(C)CCCn1cnc2cc(Cl)c(Cl)cc21`, the activity, negative = inhibition is reported as -19.9% [at 2.29 µM]. With `COc1ccc(NC(=O)N2CCCC3(CCN(C(=O)c4cnccn4)CC3)C2)cc1` the “activity, negative = inhibition” value was -15.4%. In the case of `CC(C)NC(=O)c1ccccc1NC(=O)/C=C/c1ccc([N+](=O)[O-])cc1`, the “activity, negative = inhibition” value is reported as 10.2%. With `C/C(=N\OC(=O)c1ccccc1)c1cc(-c2ccc(Cl)cc2)no1` the AC50 was 2820 nM (active). For `CC1CCC(C(=O)NC(C(=O)N2CCC(N3CCCCC3)CC2)C(C)C)CC1` (configuration not stated), the AC50 was “inactive”. In the case of `Cc1c(/N=C/c2ccco2)n(Cc2ccccc2)c2ccccc12`, the AC50 is reported as 1120 nM (active). For `COc1ccc(O[C@H]2C=C[C@@H](c3ccccc3)O[C@H]2COC(=O)CC/C(C)=N\O[C@@H](C)c2cc(-c3c(C)cc(C)cc3C)no2)cc1`, the activity, negative = inhibition was -2.73% [at 11.4 µM]. `O=c1c(-c2cccs2)nc2cncnc2n1Cc1ccccc1` was tested, and the AC50 was 2510 nM (active). In the case of `C/C(CCN1CCCc2nc(C)c(C)cc21)=N\O[C@@H](C)CN1CCCCc2nc(C)c(C)cc21`, the “activity, negative = inhibition” value is reported as 2.64% [at 11.4 µM]. For `CC1(C)CC(=O)c2cnc(N)nc2C1`, the “activity, negative = inhibition” value was 3.27%. `Cc1ccc(S(=O)(=O)N(Cc2ccccc2)c2ccccc2C(=O)NCc2ccco2)cc1` was tested, and the “activity, negative = inhibition” value was -9.89%. `Cn1cccc1C(=O)N1CCC2(CCN(Cc3nccs3)CC2)CC1` was tested, and the AC50 was “inactive”. For `Nc1ccccc1Oc1ncc(C(F)(F)F)cc1Cl`, the AC50 was 2820 nM (active). For `CCCCOC(=O)c1cc2c(cn1)[nH]c1ccccc12`, the AC50 was 158 nM (active). In the case of `CC(=O)N(NC(=O)c1ccccc1Cl)C1CC(=O)N(c2ccc(C)cc2)C1=O` (configuration not stated), the “activity, negative = inhibition” value is reported as 5.79%. With `O=c1c(-c2cccs2)nc2cncnc2n1Cc1ccc(F)cc1` the AC50 was 2510 nM (active). `CCOC(=O)N1CCN(C(=O)c2ccc(NC(C)=O)cc2)CC1` was tested, and the “activity, negative = inhibition” value was 6.91%. For `Cn1c(SCC(=O)N2CCN(S(=O)(=O)c3ccccc3)CC2)nc2ccccc21`, the “activity, negative = inhibition” value was -17.9%. For `Cn1c(=O)n(C)c2cc([N+](=O)[O-])c(N3CCN(C(=O)c4ccccc4Cl)CC3)cc21`, the “activity, negative = inhibition” value was 6.96%. In the case of `C[C@H](N)C1CCC(C(=O)Nc2ccncc2)CC1` (some centres not stated), the “activity, negative = inhibition” value is reported as 0.656%. `O=C(O)[C@H]1CC=CC[C@@H]1C(=O)Nc1cccc(O)c1` gave an activity, negative = inhibition of -18.8% [at 11.4 µM]. `CCC1(C)CC(CCNS(=O)(=O)c2ccc(C)cc2)(c2ccc(C)cc2)CCO1` (configuration not stated) was tested, and the “activity, negative = inhibition” value was -17.8%. For `CCCCN=C1N/C(=C\c2ccco2)C(=O)N1c1ccccc1`, the AC50 was 2000 nM (active). With `O=c1c(-c2cccc(Cl)c2)nc2cncnc2n1Cc1ccccc1Cl` the AC50 was 2000 nM (active). With `O=C1CCCCC(=O)c2ccccc2N1` the “activity, negative = inhibition” value was -0.404%. For `O=C(NC1CCCC1)C(c1ccc(F)cc1)N(Cc1ccc(F)cc1)C(=O)c1ccn[nH]1` (configuration not stated), the “activity, negative = inhibition” value was -5.3%. In the case of `CC(=O)Nc1nc(NC(C)=O)c2[nH]c(CO)nc2n1`, the activity, negative = inhibition is reported as -14.4% [at 11.4 µM]. In the case of `COC(=O)C1(Cc2ccccc2)C2c3cc(C(=O)N4CCCC4)n(Cc4ccc(OC(F)(F)F)cc4)c3CC2CN1C(=O)c1ccccc1` (configuration not stated), the “activity, negative = inhibition” value is reported as -14.3%. With `O=c1ccn(-c2cccc(C(F)(F)F)c2)nc1-c1ccn(-c2ccccc2F)n1` the AC50 was 5620 nM (active). `CCCOc1ccc(C2C(=O)N(C3CCCCC3)CC(=O)N2C2CC2)cc1OC` (configuration not stated) was tested, and the AC50 was “inactive”. For `O=C(O)C[n+]1ccccc1`, the “activity, negative = inhibition” value was -7.86% [at 11.4 µM]. For `O=C(NCC1CCCO1)C(c1cccnc1)N(C(=O)Cc1cccs1)c1cccnc1` (configuration not stated), the “activity, negative = inhibition” value was 3.77%. For `CC(C)(C)CNCCO`, the “activity, negative = inhibition” value was 6.23% [at 2.29 µM]. `CC(=O)c1cnc2cc(C)nn2c1C` was tested, and the AC50 was 22400 nM (active). `FC(F)(F)c1ccccc1-c1nc(N2CCNCC2)c2ccccc2n1` was tested, and the AC50 was 10000 nM (active). With `O=C1C2C3C=CC(C2C(=O)N1CN1CCOCC1)C1C2C(=O)N(CN4CCOCC4)C(=O)C2C31` (configuration not stated) the activity, negative = inhibition was -7.11% [at 11.4 µM]. With `COCCNc1nc(-c2ccc(N(C)C)cc2)nc2ccccc12` the AC50 was 631 nM (active). With `CC(C)CC(C(=O)NCC1CCCO1)N(C(=O)Cn1nnc(-c2ccc(F)cc2)n1)c1ccccc1F` (configuration not stated) the “activity, negative = inhibition” value was -7.92%.

— PubChem BioAssay AID1851 (National Center for Advancing Translational Sciences (NCATS), 2009)
% is set by controls: 0 for no effect and ±100 for the full control effect.
